Data reported in PubChem BioAssay (Tox21).
Unmarked numbers belong to inactive results. Where a call stands in place of a potency, no number is given. Calls of active or inactive are those of the source. Calls follow the shape of the dose curve; as a rule, active = well fitted curve in the direction sought with a large enough effect in the repeat runs; inconclusive = weak or mixed curves; inactive = flat fitted curve, though single readings scatter.

experiment: qHTS assay to test for compound auto fluorescence at 535 nm (green) in HepG2 cells (AID 720675); details: green autofluorescence 485/535 nm, 1 h; series mostly up to 91.3 µM

Row | SMILES | outcome | fluorescence, % of fluorescein control
1 | C=C(C)C(=O)OC(C)C | inactive | 
2 | CC[C@H](C)[C@H](N)C(=O)O | inactive | 
3 | CCN(CC)CCc1nc(-c2ccccc2)no1 |  | 0.0159% [at 18.6 µM]
4 | CCCCCCCCCCCCCCCC(=O)OC/C=C(C)/C=C/C=C(C)/C=C/C1=C(C)CCCC1(C)C | inactive | 
5 | CCOC(=O)CC(=O)c1cc(F)c(Cl)nc1Cl | inactive | 
6 | Cc1ccc(C)o1 | inactive | 
7 | CC(C)CCCC(C)CCO (configuration not stated) | inactive | 
8 | COc1ccc2[nH]c(S(=O)Cc3ncc(C)c(OC)c3C)nc2n1 (configuration not stated) | inactive | 
9 | NC(=S)N/N=C/c1cccnc1 | inactive | 
10 | CC(C)c1ccccc1C(C)C | inactive | 
11 | NCc1ccccc1 | inactive | 
12 | CC(C)(C)c1ccc(S)cc1 | inactive | 
13 | COc1ccccc1OC(=O)Oc1ccccc1OC | inactive | 
14 | CCOc1cc(OCC)c(C(=O)CCC(=O)O)cc1OCC | inactive | 
15 | CC[C@]12CCCN3CCc4c(n(c5ccccc45)C(=O)C1)[C@@H]32 |  | 0.0406% [at 18.6 µM]
16 | CC(C)(C)C(=O)OCOP(=O)(COCCn1cnc2c(N)ncnc21)OCOC(=O)C(C)(C)C | inactive | 
17 | N#CCc1cccc(C(F)(F)F)c1 | inactive | 
18 | O=C=NC1CCC(CC2CCC(N=C=O)CC2)CC1 (configuration not stated) | inactive | 
19 | Cc1cc(NC(=O)C(=O)O)cc(C)c1Oc1ccc(O)c2c1CCC2 | inactive | 
20 | CC(C)CC=O | inactive | 
21 | Nc1ccc(C(=O)Nc2ccccc2N)cc1 | inactive | 
22 | O=c1c2ccccc2nnn1CCl | inactive | 
23 | C=CCCCCCC | inactive | 
24 | CC(=O)N(O)CCCCCNC(=O)CCC(=O)N(O)CCCCCNC(=O)CCC(=O)N(O)CCCCCN |  | -0.0519% [at 18.6 µM]
25 | FC(F)(F)C(F)(F)C(F)(F)C(F)(F)C(F)(F)C(F)(F)CCI | inactive | 
26 | COCCOCCOCCOCCOC | inactive | 
27 | CCCCCCCCCC(=O)OCC | inactive | 
28 | Cc1ccc(C(=O)C(C)CN2CCCCC2)cc1 (configuration not stated) | inactive | 
29 | CCN(CCO)CCCC(C)Nc1ccnc2cc(Cl)ccc12 (configuration not stated) | inactive | 
30 | Cc1cc(CC(=O)O)c(C)n1-c1ccc(Cl)cc1 | inactive | 

experiment: qHTS assay to test for compound auto fluorescence at 460 nm (blue) in HEK293 cells (AID 720678); details: blue autofluorescence 405/460 nm; series mostly up to 91.3 µM
In short: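 Triamterene serves as the blue fluorophore standard. Compound signal at 405/460 nm is read in HEK293 wells (2,000 cells, 10% dialyzed FBS) after overnight treatment at 37C.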

Row | SMILES | Potency | fluorescence, % of triamterene
31 | C=C(C)C(=O)OC(C)C | inactive | 
32 | OCC1CC2CC1C1CCC(CO)C21 (configuration not stated) | inactive | 
33 | CC[C@H](C)[C@H](N)C(=O)O | inactive | 
34 | CCCCCCCCCCCCCCCC(=O)OC/C=C(C)/C=C/C=C(C)/C=C/C1=C(C)CCCC1(C)C | inactive | 
35 | CCOC(=O)CC(=O)c1cc(F)c(Cl)nc1Cl | inactive | 
36 | CC(C)CCCC(C)CCO (configuration not stated) | inactive | 
37 | COc1ccc2[nH]c(S(=O)Cc3ncc(C)c(OC)c3C)nc2n1 (configuration not stated) | inactive | 
38 | NC(=S)N/N=C/c1cccnc1 | inactive | 
39 | CC(C)c1ccccc1C(C)C | inactive | 
40 | CNS(=O)(=O)Cc1ccc2[nH]cc(CCN(C)C)c2c1 | inactive | 
41 | O=[N+]([O-])c1cc[n+]([O-])cc1 | inactive | 
42 | CCOc1cc(OCC)c(C(=O)CCC(=O)O)cc1OCC | inactive | 
43 | O=S(=O)(O)c1ccc(O)c2ncccc12 | inactive | 
44 | CC[C@]12CCCN3CCc4c(n(c5ccccc45)C(=O)C1)[C@@H]32 |  | 0.0203% [at 18.6 µM]
45 | CC(C)(C)C(=O)OCOP(=O)(COCCn1cnc2c(N)ncnc21)OCOC(=O)C(C)(C)C | inactive | 
46 | N#CCc1cccc(C(F)(F)F)c1 | inactive | 
47 | O=C=NC1CCC(CC2CCC(N=C=O)CC2)CC1 (configuration not stated) | inactive | 
48 | Cc1cc(NC(=O)C(=O)O)cc(C)c1Oc1ccc(O)c2c1CCC2 | inactive | 
49 | CC(C)CC=O | inactive | 
50 | O=c1c2ccccc2nnn1CCl | inactive | 
51 | Cc1ccc(C(C)c2ccc(C)c(C)c2)cc1C | inactive | 
52 | C=CCCCCCC | inactive | 
53 | CC(=O)N(O)CCCCCNC(=O)CCC(=O)N(O)CCCCCNC(=O)CCC(=O)N(O)CCCCCN |  | -0.0021% [at 18.6 µM]
54 | FC(F)(F)C(F)(F)C(F)(F)C(F)(F)C(F)(F)C(F)(F)CCI | inactive | 
55 | COCCOCCOCCOCCOC | inactive | 
56 | CCCCCCCCCC(=O)OCC | inactive | 
57 | Cc1ccc(C(=O)C(C)CN2CCCCC2)cc1 (configuration not stated) | inactive | 
58 | CCN(CCO)CCCC(C)Nc1ccnc2cc(Cl)ccc12 (configuration not stated) | inactive | 
59 | Cc1cc(CC(=O)O)c(C)n1-c1ccc(Cl)cc1 | inactive | 

experiment: qHTS assay to test for compound auto fluorescence at 590 nm (red) in HEK293 cells (AID 720679); details: red autofluorescence 540/590 nm; series mostly up to 91.3 µM
In short: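 We plated HEK293 cells in 10% dialyzed FBS medium, let them adhere for 4-5 hr, then added 23 nL compound. Overnight at 37C and 5% CO2 preceded fluorescence measurement at 540/590nm.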

Row | SMILES | outcome | fluorescence, % of fluorescent control
60 | C=C(C)C(=O)OC(C)C | inactive | 
61 | OCC1CC2CC1C1CCC(CO)C21 (configuration not stated) | inactive | 
62 | CCCCCCCCN(C)C | inactive | 
63 | CC[C@H](C)[C@H](N)C(=O)O | inactive | 
64 | CCN(CC)CCc1nc(-c2ccccc2)no1 |  | 0.0464% [at 18.6 µM]
65 | CCCCCCCCCCCCCCCC(=O)OC/C=C(C)/C=C/C=C(C)/C=C/C1=C(C)CCCC1(C)C | inactive | 
66 | CCOC(=O)CC(=O)c1cc(F)c(Cl)nc1Cl | inactive | 
67 | CC(=O)O[C@H]1C[C@@H]2CC[C@@H]3[C@H](CC[C@@]4(C)[C@H]3C[C@H]([N+]3(C)CCCCC3)[C@@H]4OC(C)=O)[C@@]2(C)C[C@@H]1N1CCCCC1 | inactive | 
68 | Cc1ccc(C)o1 | inactive | 
69 | CC(C)CCCC(C)CCO (configuration not stated) | inactive | 
70 | COc1ccc2[nH]c(S(=O)Cc3ncc(C)c(OC)c3C)nc2n1 (configuration not stated) | inactive | 
71 | NC(=S)N/N=C/c1cccnc1 | inactive | 
72 | CC(C)c1ccccc1C(C)C | inactive | 
73 | NCc1ccccc1 | inactive | 
74 | CC(C)(C)c1ccc(S)cc1 | inactive | 
75 | CNS(=O)(=O)Cc1ccc2[nH]cc(CCN(C)C)c2c1 | inactive | 
76 | COc1ccccc1OC(=O)Oc1ccccc1OC | inactive | 
77 | Cc1c(Cn2ccnc2)c2ccccc2n1CCC(=O)O | inactive | 
78 | O=[N+]([O-])c1cc[n+]([O-])cc1 | inactive | 

Row | SMILES | outcome | fluorescence, % of fluorescent control
79 | CCOc1cc(OCC)c(C(=O)CCC(=O)O)cc1OCC | inactive | 
80 | O=S(=O)(O)c1ccc(O)c2ncccc12 | inactive | 
81 | CC[C@]12CCCN3CCc4c(n(c5ccccc45)C(=O)C1)[C@@H]32 |  | 0.0084% [at 18.6 µM]
82 | CC(C)(C)C(=O)OCOP(=O)(COCCn1cnc2c(N)ncnc21)OCOC(=O)C(C)(C)C | inactive | 
83 | N#CCc1cccc(C(F)(F)F)c1 | inactive | 
84 | O=C=NC1CCC(CC2CCC(N=C=O)CC2)CC1 (configuration not stated) | inactive | 
85 | Cc1cc(NC(=O)C(=O)O)cc(C)c1Oc1ccc(O)c2c1CCC2 | inactive | 
86 | CC(C)CC=O | inactive | 
87 | Nc1ccc(C(=O)Nc2ccccc2N)cc1 | inactive | 
88 | O=c1c2ccccc2nnn1CCl | inactive | 
89 | Cc1ccc(C(C)c2ccc(C)c(C)c2)cc1C | inactive | 
90 | C=CCCCCCC | inactive | 
91 | CC(=O)N(O)CCCCCNC(=O)CCC(=O)N(O)CCCCCNC(=O)CCC(=O)N(O)CCCCCN |  | -0.043% [at 18.6 µM]
92 | FC(F)(F)C(F)(F)C(F)(F)C(F)(F)C(F)(F)C(F)(F)CCI | inactive | 
93 | COCCOCCOCCOCCOC | inactive | 
94 | CCCCCCCCCC(=O)OCC | inactive | 
95 | Cc1ccc(C(=O)C(C)CN2CCCCC2)cc1 (configuration not stated) | inactive | 
96 | CCN(CCO)CCCC(C)Nc1ccnc2cc(Cl)ccc12 (configuration not stated) | inactive | 
97 | Cc1cc(CC(=O)O)c(C)n1-c1ccc(Cl)cc1 | inactive | 
